From the supplement of paper PMC6555819

Assays:
Experiment in all cases: PBM binding z-score (relative to random genomic background probes); higher = stronger binding; sequences stand for … in GC…GCGATTGACAGCGTAGAATGAAGG
[1] = test system: RARb homodimer (NR concentration 270 nM)
How it was run: (§1)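 Binding z-scores take random background probes as their reference. They come from custom Agilent 4×180K protein-binding microarrays incubated 1 h with ligand-free nuclear receptor dimers, with antibodies against each partner (one per run) detecting binding. Scanned fluorescence was regression-normalized.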

[2] = test system: RARg:RXRa (NR concentration 270 nM, RXRa partner concentration 90 nM)
How it was run: as §1

[3] = test system: RARg homodimer (NR concentration 270 nM)
How it was run: as §1

[4] = test system: RXRa DBDmut IVT, anti-RXR (DBD mutation: RXRa K156A/R161A, NR concentration 90 nM)
How it was run: as §1

[5] = test system: RXRa homodimer (NR concentration 180 nM)
How it was run: as §1

[6] = test system: THRa:RXRa (NR concentration 90 nM, RXRa partner concentration 90 nM)
How it was run: as §1

[7] = test system: THRa homodimer (NR concentration 90 nM)
How it was run: as §1

[8] = test system: VDR homodimer (NR concentration 270 nM)
How it was run: as §1

CCTCGGAGGACAAGAGGAGGTCAGAGCTGCCAGA
PBM binding z-score [1]: 2.96 | PBM binding z-score [2]: 2.87 | PBM binding z-score [3]: 2.83 | PBM binding z-score [4]: 0.0626 | PBM binding z-score [5]: 1.58 | PBM binding z-score [6]: 2.55 | PBM binding z-score [7]: 0.679 | PBM binding z-score [8]: 0.697

TCTGGTTGGTCACGGAGGTCACACACGACGGGTA
PBM binding z-score [1]: 4.58 | PBM binding z-score [2]: 4.91 | PBM binding z-score [3]: 5.28 | PBM binding z-score [4]: 0.702 | PBM binding z-score [5]: 4.97 | PBM binding z-score [6]: 3.58 | PBM binding z-score [7]: 2.93 | PBM binding z-score [8]: 3.66

TCATATAGGTAAATGGTGAAAGTCGGTGTGGTAA
PBM binding z-score [1]: 0.19 | PBM binding z-score [2]: 0.0436 | PBM binding z-score [3]: -0.12 | PBM binding z-score [4]: 1.83 | PBM binding z-score [5]: 0.476 | PBM binding z-score [6]: 0.0433 | PBM binding z-score [7]: 0.202 | PBM binding z-score [8]: 0.415

AGAATGCGGTTATACGTAGATCAGGGAAGAAAGT
PBM binding z-score [1]: -0.25 | PBM binding z-score [2]: 0.0152 | PBM binding z-score [3]: -0.0583 | PBM binding z-score [4]: -0.501 | PBM binding z-score [5]: 0.067 | PBM binding z-score [6]: -0.31 | PBM binding z-score [7]: -0.634 | PBM binding z-score [8]: -0.661

CGTCCAAGGTCAATGCTAGGTCCGTGAAAGCATT
PBM binding z-score [1]: 3.83 | PBM binding z-score [2]: 5.71 | PBM binding z-score [3]: 5.7 | PBM binding z-score [4]: 3.67 | PBM binding z-score [5]: 4.55 | PBM binding z-score [6]: 3.82 | PBM binding z-score [7]: 2.12 | PBM binding z-score [8]: 2.96

CCAACTGGGCCATTCAGAGGTCATTGATCATATG
PBM binding z-score [1]: 3.76 | PBM binding z-score [2]: 4.28 | PBM binding z-score [3]: 2.94 | PBM binding z-score [4]: 1.22 | PBM binding z-score [5]: 3.98 | PBM binding z-score [6]: 3.12 | PBM binding z-score [7]: 1.3 | PBM binding z-score [8]: 3.31

ACTATTGGTTGAGACGAGGGCAACCGATAGGTTG
PBM binding z-score [1]: 1.15 | PBM binding z-score [2]: 0.833 | PBM binding z-score [3]: 0.715 | PBM binding z-score [4]: 0.116 | PBM binding z-score [5]: 0.596 | PBM binding z-score [6]: 2.69 | PBM binding z-score [7]: 0.731 | PBM binding z-score [8]: 1.02

AGCTCTAGGTAAAGTTCAGTGAAAGATCGATAGA
PBM binding z-score [1]: 2.32 | PBM binding z-score [2]: 1.94 | PBM binding z-score [3]: 2.58 | PBM binding z-score [4]: 1.43 | PBM binding z-score [5]: 0.97 | PBM binding z-score [6]: 0.941 | PBM binding z-score [7]: -0.0509 | PBM binding z-score [8]: 1.6

ATATGTAGGTTACATCCGCGTCATTCAGGCTATG
PBM binding z-score [1]: 0.571 | PBM binding z-score [2]: 0.929 | PBM binding z-score [3]: 1.09 | PBM binding z-score [4]: 0.366 | PBM binding z-score [5]: 0.901 | PBM binding z-score [6]: 0.526 | PBM binding z-score [7]: 0.124 | PBM binding z-score [8]: 0.163

CAAATTAGGTCACAGAGGTCAAAGTCCGTGCGTA
PBM binding z-score [1]: 5.59 | PBM binding z-score [2]: 7.24 | PBM binding z-score [3]: 7.81 | PBM binding z-score [4]: 3.72 | PBM binding z-score [5]: 7.43 | PBM binding z-score [6]: 4.73 | PBM binding z-score [7]: 3.68 | PBM binding z-score [8]: 6.37

ATATGTAGGTTACATCCGGGTCCTTCAGGCTATG
PBM binding z-score [1]: 0.958 | PBM binding z-score [2]: 0.862 | PBM binding z-score [3]: 0.764 | PBM binding z-score [4]: 0.474 | PBM binding z-score [5]: 1.07 | PBM binding z-score [6]: 1.51 | PBM binding z-score [7]: 0.753 | PBM binding z-score [8]: 0.68

CCTACTGGGCCATCAGGTTATTGATATCAACGTT
PBM binding z-score [1]: 0.464 | PBM binding z-score [2]: 0.256 | PBM binding z-score [3]: 0.522 | PBM binding z-score [4]: -0.157 | PBM binding z-score [5]: 0.0138 | PBM binding z-score [6]: 0.797 | PBM binding z-score [7]: 0.712 | PBM binding z-score [8]: -0.275

ATCTCTTGGTAACAAGTTCAGTGAAAGAGAGGAC
PBM binding z-score [1]: 1.67 | PBM binding z-score [2]: 0.629 | PBM binding z-score [3]: 1 | PBM binding z-score [4]: 1.09 | PBM binding z-score [5]: 0.531 | PBM binding z-score [6]: 0.831 | PBM binding z-score [7]: 0.489 | PBM binding z-score [8]: 2.61

CCTTCCGGGTCAAGGTTATAGCACGGGTGGTACG
PBM binding z-score [1]: 3.39 | PBM binding z-score [2]: 4.76 | PBM binding z-score [3]: 4.46 | PBM binding z-score [4]: 0.695 | PBM binding z-score [5]: 4.97 | PBM binding z-score [6]: 3.73 | PBM binding z-score [7]: 2.35 | PBM binding z-score [8]: 1.72

GCTCTTAGTTGAAAGGGCAACCGAATGATTCTCG
PBM binding z-score [1]: 1.96 | PBM binding z-score [2]: 1.34 | PBM binding z-score [3]: 1.31 | PBM binding z-score [4]: 0.899 | PBM binding z-score [5]: 1.18 | PBM binding z-score [6]: 0.622 | PBM binding z-score [7]: -0.289 | PBM binding z-score [8]: 0.164

CAAACTTGGTCAAAGGTCAAAGTCGAGCCAACCA
PBM binding z-score [1]: 4.86 | PBM binding z-score [2]: 7.37 | PBM binding z-score [3]: 6.36 | PBM binding z-score [4]: 1.58 | PBM binding z-score [5]: 8.93 | PBM binding z-score [6]: 3.89 | PBM binding z-score [7]: 0.672 | PBM binding z-score [8]: 2.28

CCAAGCAGGCCAATCTGGGTCACTCAAGGCTTGA
PBM binding z-score [1]: 2.26 | PBM binding z-score [2]: 1.4 | PBM binding z-score [3]: 1.34 | PBM binding z-score [4]: 0.0779 | PBM binding z-score [5]: 1.25 | PBM binding z-score [6]: 3.74 | PBM binding z-score [7]: 0.319 | PBM binding z-score [8]: 0.154
